Bioassay records (PubChem BioAssay)
A selection: hits, their analogues and other compounds. The true share with any hit is near 19%.
HT1080 IDH1KD tx – qHTS for induction of synthetic lethality in tumor cells producing 2HG: qHTS for the HT-1080-IDH1KD cell line. HT-1080 IDH1 knockdown viability, ATP luminescence, 48 h. Potency, µM (titrated, usually from 46.1 µM), without a hit: top-dose activity, negative = toxicity, usual class: cytotoxic. 360,000 compounds, 2% hits. AID 686971, 2013;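 further: potency means the concentration at half of the fitted maximal effect; 0% = DMSO wells and -100% = cell-free medium wells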
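Assay cells: HT-1080 with IDH1 knockdown, 750 per well, RPMI/5% FBS. Exposure: 48 h at 37 °C following 2 h pre-incubation. Read: CellTiter-Glo luminescence; fitted concentration-response, curve class assigned.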
IL-1B inflam inh – qHTS for Inhibitors of Inflammasome Signaling: IL-1-beta AlphaLISA Primary Screen; THP-1 LPS/ATP IL-1B secretion, AlphaLISA, 16 h; active compounds read low; activity change, % at 57.5 µM; 360,000 compounds, 4.7% hits; AID 743279, 2014; in the data active means activity change below about -50%; inconclusive means mostly about -30% to -49%
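Secreted IL-1B measured by AlphaLISA bead assay after 16 h compound exposure of THP-1 cells; compounds (final up to 57.5 uM) added 1 h before LPS (250 ng/mL) and ATP (1.25 mM) stimulation; lower signal means less secretion.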
TDP1 cell noCPT – qHTS for Inhibitors of human tyrosyl-DNA phosphodiesterase 1 (TDP1): qHTS in cells in absence of CPT. DT40 Tdp1-/- hTDP1 cells, no CPT, ATP luminescence, 48 h. Potency, µM (titrated, usually from 46.2 µM), inactives show top-dose activity change, negative = growth inhibition, hits mostly inhibitors. 420,000 compounds, 15% hits; further: potency means the concentration at half of the fitted maximal effect; nearly all actives have a fitted effect of over 55% in size
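Seeded 400 DT40-hTDP1 cells/well (vehicle DMSO, no 20 nM CPT); pinned compounds; ≥48 hr at 37 °C; CellTiter-Glo luminescence as viability measure.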
DT40 TDP1 CPT – qHTS for Inhibitors of human tyrosyl-DNA phosphodiesterase 1 (TDP1): qHTS in cells in presence of CPT. chicken DT40 Tdp1-/-;hTDP1 cells + 20 nM CPT, ATP luminescence, 48 h. 420,000 compounds, 12% hits. AID 686979, 2013. Potency, µM (doses to about 46.2 µM), without a hit: top-dose activity change, negative = growth inhibition, most hits filed as inhibitors; further: potency means the concentration at half of the fitted maximal effect; nearly all actives have a fitted effect of over 55% in size
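Chicken DT40 Tdp1-/- cells stably complemented with human TDP1 were seeded at 400 cells/well in medium containing 20 nM camptothecin, exposed to pin-transferred compounds, and grown at 37 °C for at least 48 hr. Viability was read as ATP luminescence.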
ELG1 repair inh – qHTS screen for small molecules that inhibit ELG1-dependent DNA repair in human embryonic kidney (HEK293T) cells expressing luciferase-tagged ELG1. HEK293T ELG1-luciferase reporter, luminescence, 16 h; DNA damage induced by 5-fluorouridine. Potency, µM (highest dose often 46.1 µM), for the others: at the top dose activity change, negative = inhibition, actives largely listed as inhibitors. 330,000 compounds, 2.3% hits; further: potency means the concentration at half of the fitted maximal effect; nearly all actives have a fitted effect of over 55% in size
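Reporter activity after DNA damage by 5-fluorouridine is monitored. Compound-treated cells incubate 16 hr at 37 °C, then ONE-Glo is added for 30 min before luminescence reading.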
HT1080-NT tox – qHTS for induction of synthetic lethality in tumor cells producing 2HG: qHTS for the HT-1080-NT fibrosarcoma cell line | HT-1080-NT fibrosarcoma viability, CellTiter-Glo ATP luminescence, 48 h | 360,000 compounds, 1.6% hits | Potency, µM (top dose mostly 46.1 µM), for inactives: top-dose activity, negative = less viability, usual class: cytotoxic;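 further: NT is the 2HG producing partner of a matched IDH1 knockdown line; potency means the concentration at half of the fitted maximal effect; 0% = DMSO-treated cells and -100% = media-only wells without cells; nearly all actives have a fitted effect of over 55% in size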
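A 48-hour cytotoxicity screen used HT-1080-NT cells plated 2 hours before compound delivery. ATP-based CellTiter-Glo luminescence measured viability, normalized to DMSO and no-cell controls.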
The depositor's hits bear a star; i = inactive; u = inconclusive; x = no result given; [ ] = dose if it differs, or a comment. Unless noted, the call rests on the fitted dose curve; in most records, active means well fitted curve in the direction sought with a large enough effect; inconclusive means small, poorly fitted or top-dose-only effect, or another doubt; inactive means no such curve, though single readings can be large; an effect the other way counts as inactive or inconclusive. Unless noted, on the % scale 0 is the no-effect control and ±100 the full control effect.

SMILES	HT1080 IDH1KD tx	IL-1B inflam inh	TDP1 cell noCPT	DT40 TDP1 CPT	ELG1 repair inh	HT1080-NT tox
COc1ccc2oc(=O)c(-c3nnc(NCc4ccco4)s3)cc2c1	u	-27.5	3.66µM*	5.8µM*	u	-21.3%
Cc1ccc2c(c1)N(C(=O)N1CCC(C(=O)NC3CCCCCC3)CC1)CCO2	x	x	u	-10.1%	x	x
OC[C@@H]1CN(Cc2ccco2)C[C@H](n2cnc3c(N4CCN(c5ccccc5)CC4)ncnc32)O1	-9.4%	9.2	23.1µM*	23.1µM*	x	-10.3%
Cc1ccccc1N/N=C/c1sc(=O)n(Cc2cccc(C(=O)O)c2)c1Cl	u	-15.5	20.6µM*	u	5.5%	u
COc1ccc(C(C(=O)NC2CCCCC2)N(C(=O)c2sc(C)nc2C)c2ccc(OC)cc2)cc1 (stereo not drawn)	-3.6%	5.1	-21.9%	u	0.8%	3.1%
O=C(CC1C[C@H](C(=O)N2CCCCC2)[C@@]2(CCc3ccccc3)c3[nH]c4ccccc4c3CCN2C1=O)NCCc1ccccn1 (stereo partly drawn)	6.9%	u	16.4µM*	23.1µM*	x	8.6%
O=c1c2cc([N+](=O)[O-])cc([N+](=O)[O-])c2[nH]n1-c1ccccc1	-27.0%	-5.0	u	u	-3.3%	-24.7%
CC(C)C(=O)NCC1CCC2(CCN(Cc3ccc(-c4cccc(Cl)c4)o3)CC2)O1 (stereo not drawn)	x	x	u	-24.3%	x	x
C/C(=N\NC(=O)c1ccc(O)cc1)c1ccc(NC(=O)Cc2ccccc2)cc1	-2.0%	-10.5	u	u	u	-1.2%
CCCc1cc(=O)[nH]c(SCc2nc(-c3ccc(OC)cc3)no2)n1	x	x	-28.7%	u	x	x
CCOC(=O)c1c(C)[nH]c(C)c1S(=O)(=O)N1CCC(C(=O)NCc2cccc(C)c2)CC1	x	x	-9.2%	-2.0%	x	x
CC1c2cc3c(cc2CCN1C(=O)c1ccc(Cl)cc1)OCCCO3 (stereo not drawn)	u	-59.3*	13µM*	16.4µM*	23.1µM*	u
CN(C)S(=O)(=O)c1ccc(S(=O)(=O)N2CCCC(C(=O)NC3CC3)C2)cc1 (stereo not drawn)	21.9%	43.7	u	-28.6%	u	6.6%
O=C(COc1cccc2c1CCNC2=O)Nc1ccc(Cl)cc1	-16.9%	-2.5	u	18.4µM*	u	-2.4%
CCOC(=O)C1=CCN(S(=O)(=O)c2ccc(C)cc2)C1c1cccc(Br)c1 (stereo not drawn)	u	-17.9	u	16.4µM*	x	-26.1%
Cc1ccc(CNC(=O)C2CCC(CNS(=O)(=O)c3ccc4c(c3)CCCC(=O)N4)CC2)cc1 (stereo not drawn)	x	x	-2.8%	0.2%	x	x
CN(C)S(=O)(=O)c1ccc(C(=O)Nc2ccccn2)cc1	9.7%	5.7	-8.0%	3.9%	u	-1.1%
CCCn1nnnc1SCC(=O)Nc1cccc(NC(=O)c2ccco2)c1	-3.6%	-17.6	-8.4%	-6.5%	-1.2%	-8.7%
COc1ccc(-c2coc3cc(OC(C)=O)ccc3c2=S)cc1	u	-1.4	u	25.9µM*	x	u
COc1ccc(CCN2C(=O)N(c3ccc(OC)cc3)C(=O)C2CC(=O)Nc2ccccc2)cc1 (stereo not drawn)	1.3%	-9.7	u	-0.4%	u	1.3%
CNC(=O)c1cc2c(-c3ccccc3)nn(C)c2s1	0.7%	-10.6	20.6µM*	u	7.7%	-4.5%
Cc1c(O)c(=O)ccn1Cc1ccccc1	-11.8%	90.8	18.4µM*	23.1µM*	u	-22.8%
CCOc1cc2[nH]c(=O)n(CCC(=O)N3CCN(c4ccccc4OC)CC3)c(=O)c2cc1OCC	2.9%	-6.2	u	-11.9%	-27.7%	8.0%
S=C(NNc1ccnc2cc(Cl)ccc12)Nc1ccc(Cl)cc1Cl	-10.2%	-86.4*	3.66µM*	4.61µM*	20.6µM*	u
CC1CCCN(C(=O)COc2ccc(-c3ccccc3)cc2)C1 (stereo not drawn)	-9.9%	u	14.6µM*	u	-3.6%	-15.8%
SMILES	HT1080 IDH1KD tx	IL-1B inflam inh	TDP1 cell noCPT	DT40 TDP1 CPT	ELG1 repair inh	HT1080-NT tox
CCc1ccc(-n2c(=S)sc3c(=O)n(-c4ccccc4C)c(SCC(=O)O)nc32)cc1	-2.9%	42.7	28.2%	4.6%	-2.1%	-4.9%
CN1C(=S)SC2CS(=O)(=O)CC21 (stereo not drawn)	18.3%	x	-13.2%	0.0%	0.4%	15.1%
CCCN1CCC(=O)N(CCC#N)CC1	x	x	-4.0%	-20.3%	x	x
O=C(NC1CCCCCC1)C1c2ccccc2C(=O)N1Cc1ccccc1Cl (stereo not drawn)	x	x	-18.2%	3.7%	x	x
Cc1ccc(C(=O)N2CCCC(C(=O)Nc3cccc(-c4ccc(F)cc4)c3)C2)cn1 (stereo not drawn)	-15.5%	-28.1	8.2µM*	16.4µM*	0.5%	-24.8%
COc1ccc(NC(=O)CSc2nc(=O)n(CCN(C)C)c3c2CCCC3)cc1OC	-18.0%	-6.1	-0.2%	-4.0%	2.8%	2.2%
CCOC(=O)c1c(S(=O)(=O)N2CCCCC2C)c(C)n(C)c1C (stereo not drawn)	-1.8%	25.5	10.3µM*	u	-0.3%	10.1%
CCn1cc(S(=O)(=O)c2ccccc2)c(=O)c2cc(F)c(N3CCCC3)cc21	x	x	u	20.6µM*	x	x
COc1ccccc1-c1nnc(SCC(=O)NCc2c(C)c(Cl)cc(C(C)C)c2O)o1	15.8µM*	-11.9	u	29.1µM*	u	u
CCCn1cc(S(=O)(=O)c2ccccc2)c(=O)c2cc(F)c(N3CCCCCC3)cc21	x	x	18.4µM*	25.9µM*	x	x
Nc1c2c(nc3sc4c(c13)CCCC4)-c1ccccc1CC2	18.4µM*	-88.4*	u	-20.0%	u	u
COc1ccc(Cc2nc3ccccc3c(=O)n2N)cc1OC	-1.6%	29.6	-22.5%	-4.2%	x	-1.6%
CCc1cc[n+](C2=C([O-])c3ccccc3C(=O)/C2=N\S(=O)(=O)c2cccs2)cc1	18.4µM*	-85.9*	5.17µM*	2.31µM*	16.4µM*	18.4µM*
O=C(CSc1nnc(-c2ccncc2)n1-c1ccccc1)Nc1ccc(F)cc1	x	x	-10.1%	8.7%	x	x
